In article PMC12136788 one finds binding signal data, which are given here for 15 molecules.

To fix the notation:
B1: chr17:57737884:57737885:+_ENSG00000141367_ENST00000269122|hu_mus|motif|central (ssRNA)
RNA: GGGAGUUCUACAGUCCGACGAUCGUUUCCCUGGGCGAAGAGAGCAUUAAAUUUCCGGGCAAAGAGUUCUUCAGCACCAGCGGAGUUGUUCCGCACAGCCAUUCUCAGAGCCAAGUCAGGAUUUUGUAGGACAUUGGUGAUAUACAACAGAGGAUUGAGCAUCA
B2: chr3:101400026:101400027:-_ENSG00000114391_ENST00000394077|hu_mus|FALSE|FALSE (ssRNA)
RNA: GGGAGUUCUACAGUCCGACGAUCCUACCACACUAGCGUUUCCCACCAACUCUGGGGGCAGAGACCUUCACAGGCUUCACAAUCUUUUGUUUAGGUGCUGCCUUUGUGGGGGCCUUGGCAGCAGCCAUUGCUGUCUUCUUUGAUCAACAGAGGAUUGAGCAUCA
B3: chr2:48026839:48026840:+_ENSG00000116062_ENST00000540021|hu_hu|hu_hu_hu_mus_False|18_58 (ssRNA)
RNA: GGGAGUUCUACAGUCCGACGAUCAUAGUGAGCCACUAGCGUCCUAAAUCUGGAACAGUGGCGGUCAUCCGAAAACUGACCUAUGAAAAACUUGCCCAGUGAAGUGUCCACAAAGCACACACCAUAUACACGAGUGUGACCAGACAACAGAGGAUUGAGCAUCA
B4: chr5:67446008:67446009:+_ENSMUSG00000037736_ENSMUST00000038188|mus_mus|FALSE|FALSE (ssRNA)
RNA: GGGAGUUCUACAGUCCGACGAUCGCCCCCAAGGGUAAGUAACACAAAUGUCUCCGGGAAUACAGUAUAUAUUAUCAGACUAGUGUCUUUGCAUUAAAAAAAAAAAAAGUUAUAGUUCAGAGUCAGAACUCGCUGGGGUAUCUACAACAGAGGAUUGAGCAUCA
B5: 35171164_35172336_3352_CDS_ENSMUSG00000029104_ENSMUST00000080036|mouse|control|control (ssRNA)
RNA: GGGAGUUCUACAGUCCGACGAUCGGGGGCACUCGCUGCUAGCAAGUUUCCAGCCAAAAUCAAGGCAUCCUGAUGGGCUGAGAGAUCCAGUGGGAACCAAGCUGAUGAAAGCAAGGUGAGAAUCAUGGAGGCCAUCCCAACAGUCAACAGAGGAUUGAGCAUCA
B6: chr2:202488911:202488912:-_ENSG00000155755_ENST00000286196|hu_mus|hu_hu_hu_mus_False|8_98 (ssRNA)
RNA: GGGAGUUCUACAGUCCGACGAUCAUUGAAACAUUUUCAUAAUAUUGCAGUAGCAUUUCAGCAUUAUGUAACAAAAGCUCAAUUGUAAAUACAUGUAUCUUAUAAAAAUACACUUAAAAACACGAGUAAAAAUGGGAGGCGCCACAACAGAGGAUUGAGCAUCA
B7: chr4:95690885:95690886:+_ENSMUSG00000028572_ENSMUST00000156910|mus_mus|mus_mus_mus_hu_False|78_88 (ssRNA)
RNA: GGGAGUUCUACAGUCCGACGAUCUUUAGAAAAUGUUAAAUACCAUGAGCAUGCUAAGUAAUUUUAAUAUUUUAUUUUACCAGAAGUCACAGGCAAGCAGACACUACAAGAAUAUAUGAAAAUGAAACUCAACAAUAUAACUGUCAACAGAGGAUUGAGCAUCA
B8: chr7:108213676:108213677:+_ENSG00000128590_ENST00000249356|hu_hu|FALSE|FALSE (ssRNA)
RNA: GGGAGUUCUACAGUCCGACGAUCUCCAUGAAAUCUAUUUUCAGUCUGUACUGUAUGCUGAUUGGUAGAGUCAAAACCACUAAAAGAAAACAUUUUCUCCAUAUCUUCAAACAUGUCAUCAAAUAAUCCACCUCCAAAAGAAAACAACAGAGGAUUGAGCAUCA
B9: chr10:70744696:70744697:+_ENSG00000165732_ENST00000354185|hu_hu|motif|central (ssRNA)
RNA: GGGAGUUCUACAGUCCGACGAUCUUAAAUUAGAAAAUAUUUUCUUUGUAGAAAAUAGUAAAAAUUAUAACAUUUACCAAGCGGACCCAACAAGUUCAUUUAAACCAAAAAGUAGCUAAAUACAUUAUACAUUUAUAAAUACAGCAACAGAGGAUUGAGCAUCA
B10: chr16:23113652:23113653:+_ENSMUSG00000022884_ENSMUST00000115341|mus_mus|FALSE|FALSE (ssRNA)
RNA: GGGAGUUCUACAGUCCGACGAUCCCACAAGUAUAUUAUUAAAUGAUAGAGAACAUCUAAUACAACCAUUUCUACAUAACUAGUAAAUGAAUUUCUAAGAAAAAAAGAUUUUACAGACCCCAUCUUUUAUACCCACCCCCAACACAACAGAGGAUUGAGCAUCA
B11: chr15:91426070:91426071:+_ENSG00000140564_ENST00000268171|hu_mus|FALSE|FALSE (ssRNA)
RNA: GGGAGUUCUACAGUCCGACGAUCGGCAGCCAUGGGAAGGGCAGGGUGGGUGUGGGCAUGAGAAGGUCAAGGGUCCAGCUGCUACCCCCAUUAAAAAUACAAAAAAAAAAAAAAAAAAGAAUCAGCAUCUAAAGUGAAUAAUCACAACAGAGGAUUGAGCAUCA
B12: chr5:32794366:32794367:+_ENSMUSG00000014956_ENSMUST00000015100|mus_mus|FALSE|FALSE (ssRNA)
RNA: GGGAGUUCUACAGUCCGACGAUCAGAAGAGAGCCAGCUAUCCAAGGCUUGUCAAAAAGGAUUCUCAUGUUCUGUGAAUCUAAAAACAAACAAACAACAAAAACCCCAAAAAACAAAACCAAUGCAGGUGAGGGUAAUACCAGACAACAGAGGAUUGAGCAUCA
B13: chr1:182620099:182620100:+_ENSMUSG00000058729_ENSMUST00000085803|mus_mus|motif|central (ssRNA)
RNA: GGGAGUUCUACAGUCCGACGAUCAACAACAAAGCUUUUAUAAAUUAUGAUAAAUUAAAAUAUUUAUUAUUAUAAUUGAUCGGUAGAACCAUGUCCCACUGUCAGUAUAUGAAACAUACACUUAAGUCCGUGUUUCCCAUCUGUCAACAGAGGAUUGAGCAUCA
B14: chr5:67446008:67446009:+_ENSMUSG00000037736_ENSMUST00000038188|mus_mus|motif|central (ssRNA)
RNA: B4 RNA with U80G, A81G
B15: 131763144_131763264_1223_3pUTR_ENSMUSG00000079037_ENSMUST00000091288|mouse|control|control (ssRNA)
RNA: GGGAGUUCUACAGUCCGACGAUCUCACCUUGUACUCUGGGUACAAGUCAGGGGAUACACCAGUAUUUAUUCACUAGACCAAAACAAAGCCCCAACUAGCCAGCAGUUAUUUGGUGUUAUAUUCUUAUUGGCCCGGUGUUAGCACAACAGAGGAUUGAGCAUCA

Substitutions are numbered along the chain they refer to. Whole data set: some 24,000 sequences, median “enrichment r” near 0.99, cut for the highest 2% near 3.7. Many of the other results were omitted from the sample, so the highest values are more common in it than they were.

The target in the assay is T1, UNK ZnF1-3 (human, UniProt Q9C0B0 31-174).
T1 sequence: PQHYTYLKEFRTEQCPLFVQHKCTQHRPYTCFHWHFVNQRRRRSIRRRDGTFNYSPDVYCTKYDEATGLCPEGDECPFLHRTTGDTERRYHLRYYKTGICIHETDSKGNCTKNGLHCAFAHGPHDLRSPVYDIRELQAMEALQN
Put plainly: nsRBNS (natural sequence RNA bind-n-seq); RBNS binding buffer (assumed for nsRBNS): 25 mM Tris pH 7.5, 150 mM KCl, 3 mM MgCl2, 0.01% Triton X-100, 500 ug/ml BSA, 20 U/ml SUPERase-In, 4 C; UNK is unkempt and MSI1 is Musashi-1; names of the RNAs are library labels; protein concentration not given here; high values mean tight binding.
Regarding B1, the binding signal came out at 2.06 enrichment R.
B2 displayed a binding signal of 0.756 enrichment R.
With B3, the binding signal was found to be 1.26 enrichment R.
For the molecule B4, the binding signal is 5.07 enrichment R.
On to B5, for which the binding signal stood at 1.2 enrichment R.
As for B6, the binding signal was 0.677 enrichment R.
For B7, the binding signal came to 3.29 enrichment R.
The molecule B8 yielded a binding signal of 1.22 enrichment R.
With B9, the binding signal came to 3.65 enrichment R.
For B10, the binding signal was determined as 3.96 enrichment R.
As for B11, the figure is 19.6 enrichment R.
On to B12, for which the binding signal amounted to 1.31 enrichment R.
The molecule B13 registered a binding signal of 7.41 enrichment R.
Consider B14, for which the binding signal turned out to be 3.48 enrichment R.
As for B15, the figure is 0.474 enrichment R.
